Records with an inconclusive call do not appear. Unmarked numbers belong to inactive results. Activity calls are given as the source filed them. Calls follow the shape of the dose curve; as a rule, active = well fitted inhibition curve with a large enough effect; inconclusive = small, poorly fitted or top-dose-only effect, or effect the other way; inactive = flat fitted curve, though single readings scatter.
molecular target: Ubiquitin carboxyl-terminal hydrolase 2 (Homo sapiens) (UniProt O75604); assay: Confirmation Assay for Inhibitors of Ubiquitin-specific Protease USP2a Using CHOP2 as the Reporter; conditions: USP2 core, Ub-CHOP2 coupled reporter fluorescence; series mostly up to 38.3 µM; activity change, negative = inhibition: at the top concentration; also: nearly all actives have a fitted effect of over 55% in size;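 as to activity change, negative = inhibition: plate controls were DMSO wells for no effect and full inhibition by NEM control for full effect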
In short: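 Ub-CHOP2 cleavage coupled to reporter activation was read by fluorescence after 60 min at RT, with 25 nM final Ub-CHOP2 and substrate. Enzyme (10 nM final USP2 core) first sat 30 min with compound; data were normalized to NEM and fitted to concentration-response curves.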
Potency is read from the fitted curve at half-maximal effect.

Ubiquitin carboxyl-terminal hydrolase 2 (Homo sapiens), sequence (O75604 whole entry, looked up): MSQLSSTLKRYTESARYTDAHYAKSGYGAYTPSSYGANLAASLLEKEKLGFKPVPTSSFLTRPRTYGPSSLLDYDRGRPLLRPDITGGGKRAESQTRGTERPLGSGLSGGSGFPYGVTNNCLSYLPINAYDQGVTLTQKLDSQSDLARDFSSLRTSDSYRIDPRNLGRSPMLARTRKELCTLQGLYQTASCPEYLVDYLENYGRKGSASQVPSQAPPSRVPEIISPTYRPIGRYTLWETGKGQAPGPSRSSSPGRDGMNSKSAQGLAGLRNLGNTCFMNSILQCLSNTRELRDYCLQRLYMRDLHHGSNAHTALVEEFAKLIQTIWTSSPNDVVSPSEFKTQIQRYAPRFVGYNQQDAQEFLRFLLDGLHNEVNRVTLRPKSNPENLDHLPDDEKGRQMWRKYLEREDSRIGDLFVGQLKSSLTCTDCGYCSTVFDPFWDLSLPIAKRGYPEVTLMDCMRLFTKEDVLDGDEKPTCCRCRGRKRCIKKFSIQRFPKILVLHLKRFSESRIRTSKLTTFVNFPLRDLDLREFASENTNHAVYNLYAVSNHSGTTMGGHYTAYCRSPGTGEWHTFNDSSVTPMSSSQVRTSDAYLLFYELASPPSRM

| SMILES | activity change, negative = inhibition | Potency |
| --- | --- | --- |
| c1ccc(-c2nc3nc4ccccc4nc3n2Cc2ccco2)cc1 | 5.83% | – |
| O=C1NC[C@@H](c2ccccc2)OC(=O)[C@@H](Cc2ccc(F)cc2)CC/C=C/C[C@@H]1CC(=O)N(CCO)Cc1ccccc1 | 1.12% | – |
| Cc1ccc(C(=O)NCCNS(=O)(=O)c2ccccc2)cc1 | 3.38% | – |
| COc1ccc(-c2[nH]ncc2/C=C(/C#N)C(=O)NC2CCCCC2)cc1 | 5.96% | – |
| N=C1C(c2nc3ccccc3c(=O)[nH]2)=C(O)CN1CCc1ccccc1 | 0.0409% | – |
| O=C(CSc1nc2ccccc2[nH]1)Nc1ccc2c(c1)OCCO2 | -2.85% | – |
| CC1CCCC(NC(=O)C2N(CCCN3CCCC3)C(=O)C3C(C(=O)Nc4ccc(Cl)cc4)C4C=CC32O4)C1C (stereo not given) | 0.321% | – |
| C/C(=N/NC(=O)c1cc2ccccc2cc1O)C1C(=O)c2ccccc2C1=O | – | 5.85 µM (active) |
| Cc1cc(C)cc(C(=O)Nc2ccc(N3CCCC3)cc2)c1 | -18.2% | – |
| O=C(O)CP(=O)(c1ccccc1)c1ccccc1 | 0.641% | – |
| COc1cc(C)ccc1OCCOc1cc(C)ccc1Cl | 6.42% | – |
| CCOC(=O)Nc1nnc(CCc2ccccc2)s1 | -0.956% | – |
| O=C(C[n+]1ccc(-c2cc(C(=O)Nc3cccc(C(F)(F)F)c3)c3ccccc3n2)cc1)c1cccc([N+](=O)[O-])c1 | -8.79% | – |
| COc1ccc(S(=O)(=O)N(C)CC(=O)Nc2cccc(C(C)=O)c2)cc1Cl | 2.49% | – |
| COc1ccc(NC(=O)CSc2nc3sc(C)cc3c(=O)n2C)c(OC)c1 | -4.17% | – |
| CN(C)S(=O)(=O)c1cccc(NC(=S)NNC(=O)c2cc3ccccc3cc2O)c1 | -3.66% | – |
| COc1ccccc1-n1c(SCC(=O)Nc2ccc(C)cc2)nc(O)cc1=O | -5.29% | – |
| Cc1ccc(C(=O)NCCCc2ccccc2)s1 | -1.2% | – |
| CN(C)c1ccc(-c2ccccc2)nn1 | 0.568% | – |
| CC(C)(C)C1CCc2nc(NC(=O)Cc3cn4ccsc4n3)sc2C1 (stereo not given) | -5.16% | – |

| SMILES | activity change, negative = inhibition | Potency |
| --- | --- | --- |
| CC(OC(=O)CN(C)S(=O)(=O)c1ccc(Cl)cc1)C(=O)Nc1ccc(N2CCOCC2)cc1 (stereo not given) | 0.112% | – |
| Cc1cc(/C=C2\C(=N)N3N=C(c4ccco4)SC3=NC2=O)c(C)n1Cc1ccccc1 | – | 16.5 µM (active) |
| Cc1ccc(CN2C(=O)N/C(=C\c3cccn3-c3cccc(C(=O)O)c3)C2=O)cc1 | 1.47% | – |
| CCOc1ccc(NC(=O)CSc2nnc(Cn3c(=O)sc4ccccc43)n2C)cc1 | -0.518% | – |
| Cc1c(NC(=O)C2CCCN2S(=O)(=O)c2ccc(Cl)cc2)c(=O)n(-c2ccccc2)n1C (stereo not given) | 7.2% | – |
| Cc1cccn2c(=O)c3cc(C(=O)NCCN4CCOCC4)c(=N)n(CCN4CCOCC4)c3nc12 | 0.715% | – |
| CC(C)OCCCNC(=O)CN1C(=O)CC(C)(C)S(=O)(=O)c2ccccc21 | -6.12% | – |
| Cc1ccccc1OCCn1nc(C(=O)O)c2ccccc2c1=O | 0.884% | – |
| O=C1c2ccccc2CCC12N=NCC2c1ccc(Br)cc1 (stereo not given) | -1.61% | – |
| COC(=O)C1CCN(C(=O)COC(=O)CC(NC(N)=O)c2ccc(Cl)cc2)CC1 (stereo not given) | 1.45% | – |
| COc1cc(-c2nc(-c3ccc4c(c3)-c3ccccc3S4(=O)=O)c(-c3ccccc3)[nH]2)cc(OC)c1O | -1.03% | – |
| O=C(O)C1CCN1C1CCCCC1 (stereo not given) | -1.8% | – |
| CCOC(=O)C1CCCN(CC(=O)Nc2c(C(=O)OC)[nH]c3ccc(C)cc23)C1 (stereo not given) | -1.36% | – |
| COc1ccc(CCNC(=O)Cc2cc(=O)[nH]c(=O)[nH]2)cc1OC | 1.29% | – |
| C=CCNCCOCCOc1ccccc1-c1ccccc1 | -4.65% | – |
| COCc1cc(C)nc(OCC(=O)N/N=C\c2cc(C)n(-c3cccc(C(F)(F)F)c3)c2C)c1C#N | 0.0262% | – |
| CN(CC(=O)Nc1cccc2ccccc12)C(=O)c1ccc(NC(=O)CC#N)cc1 | -0.14% | – |
| Cc1nn(CC(=O)Nc2cccc(S(N)(=O)=O)c2)c(C)c1[N+](=O)[O-] | 1.06% | – |
| O=C(NC(=S)N1CCCc2ccccc21)c1ccc([N+](=O)[O-])cc1 | -6.36% | – |
| CCC(C)(C(=O)NC1CCCCC1)N(C(=O)C1CCC(=O)N1)c1ccccc1 (stereo not given) | -1.54% | – |

Source: PubChem BioAssay AID493168 (National Center for Advancing Translational Sciences (NCATS), 2011)
